Reference: PubChem BioAssay (Tox21)
Results filed as inconclusive are left out. The source made the active and inactive calls. Calls follow the shape of the dose curve; as a rule, active = well fitted curve in the direction sought with a large enough effect in the repeat runs; inconclusive = weak or mixed curves; inactive = no such curve, though single readings can be large; an effect the other way counts as inactive or inconclusive.

Test: qHTS assay to identify small molecule antagonists of the androgen receptor (AR) signaling pathway - cell viability counter screen (AID 743033)
Conditions: AR-bla HEK293 viability, CellTiter-Glo luminescence, 16 h; series mostly up to 58.5 µM; activity change, negative = cytotoxicity: at the top concentration
% is scaled to controls: 0 for no effect and ±100 for the full control effect.
Also: nearly all actives have a fitted effect of over 45% in size.

Structure (SMILES)	outcome	activity change, negative = cytotoxicity
O=[N+]([O-])c1cc([As](=O)(O)O)ccc1O	inactive	–
COS(=O)(=O)OC	–	-0.362% (inactive)
CCOP(=S)(OCC)Oc1cc(C)nc(C(C)C)n1	inactive	–
C[C@H]1C(=O)O[C@@H]2CCN3CC=C(COC(=O)[C@](C)(O)[C@]1(C)O)[C@H]23	inactive	–
Nc1ncc([N+](=O)[O-])s1	inactive	–
C=CCN=C=S	inactive	–
CC(=O)C1CCOC1=O (configuration not stated)	–	0.628% [at 78.9 µM] (inactive)
COc1cc(-c2ccc(N)c(OC)c2)ccc1N	inactive	–
Cc1cccc(N)c1	inactive	–
O=C(O)COc1ccccc1	inactive	–
O=[N+]([O-])c1ccc(Cl)cc1	inactive	–
Cc1cccc(C)c1NC(=O)CN1CCCC1=O	inactive	–
NNc1ccccc1	inactive	–
O=C(O)C(Br)Br	inactive	–
Nc1nc(N)nc(NC2CC2)n1	inactive	–
C=CC#N	inactive	–

Structure (SMILES)	outcome	activity change, negative = cytotoxicity
CN(C)C(=O)Cl	inactive	–
Cc1cccc(C)c1N	inactive	–
CC[N+](=O)[O-]	inactive	–
N#CN=C(N)N	inactive	–
CN(C)NC(=O)CCC(=O)O	inactive	–
CNC(=O)Oc1cccc2ccccc12	inactive	–
Nc1ccc([As](=O)(O)O)cc1	inactive	–
Sc1ccccc1	inactive	–
Nc1cc(Cl)cc(Cl)c1	inactive	–
Cc1ccc(N=C=O)cc1N=C=O	inactive	–
OCCCCO	inactive	–
Nc1ccc(N)cc1	inactive	–
CCOc1ccc(N)cc1	inactive	–
C=C(C)C(=O)OCC(CC)CCCC (configuration not stated)	inactive	–
C=CC(=O)OCC(CC)CCCC (configuration not stated)	inactive	–

Test: qHTS assay to identify small molecule antagonists of the androgen receptor (AR) signaling pathway using the MDA cell line - cell viability counter screen (AID 743041)
Conditions: MDA-kb2 viability, CellTiter-Fluor, 16 h, cells co-treated with R1881 androgen agonist; series mostly up to 70.3 µM; viability change, negative = cytotoxic: at the top concentration
Outline: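 Compound exposure lasted 16 h at 37C in MDA-kb2 AR-luc cells stimulated with R1881. Protease-based CellTiter-Fluor reagent was applied for the final 30 min and fluorescence measured.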

Structure (SMILES)	outcome	viability change, negative = cytotoxic
O=[N+]([O-])c1cc([As](=O)(O)O)ccc1O	inactive	–
COS(=O)(=O)OC	inactive	–
CCOP(=S)(OCC)Oc1cc(C)nc(C(C)C)n1	inactive	–
C[C@H]1C(=O)O[C@@H]2CCN3CC=C(COC(=O)[C@](C)(O)[C@]1(C)O)[C@H]23	inactive	–
Nc1ncc([N+](=O)[O-])s1	inactive	–
C=CCN=C=S	inactive	–
CC(=O)C1CCOC1=O (configuration not stated)	–	6.07% [at 95 µM] (inactive)
COc1cc(-c2ccc(N)c(OC)c2)ccc1N	inactive	–
Cc1cccc(N)c1	inactive	–
O=C(O)COc1ccccc1	inactive	–
O=[N+]([O-])c1ccc(Cl)cc1	inactive	–
Cc1cccc(C)c1NC(=O)CN1CCCC1=O	inactive	–
NNc1ccccc1	inactive	–
O=C(O)C(Br)Br	inactive	–
Nc1nc(N)nc(NC2CC2)n1	inactive	–
C=CC#N	inactive	–

Structure (SMILES)	outcome	viability change, negative = cytotoxic
CN(C)C(=O)Cl	inactive	–
Cc1cccc(C)c1N	inactive	–
CC[N+](=O)[O-]	inactive	–
N#CN=C(N)N	inactive	–
CN(C)NC(=O)CCC(=O)O	–	0% [at 95 µM] (inactive)
CNC(=O)Oc1cccc2ccccc12	inactive	–
Nc1ccc([As](=O)(O)O)cc1	inactive	–
Sc1ccccc1	inactive	–
Nc1cc(Cl)cc(Cl)c1	inactive	–
Cc1ccc(N=C=O)cc1N=C=O	inactive	–
OCCCCO	inactive	–
Nc1ccc(N)cc1	–	-5.22% (inactive)
CCOc1ccc(N)cc1	inactive	–
C=C(C)C(=O)OCC(CC)CCCC (configuration not stated)	inactive	–
C=CC(=O)OCC(CC)CCCC (configuration not stated)	inactive	–
